Screens deposited in PubChem by several laboratories.
In the library only some 1.2% were active in any assay of this set; here they are far more common.
Rv3671c inh: inhibitors of M. tuberculosis serine protease Rv3671c | P9WHR9 | inhibition, % at 5.96 µM | actives 0.048% (n = 320,000); in the data active means inhibition above about 38%;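 further: extracellular domain of Rv3671c used as enzyme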
Target sequence (P9WHR9 whole entry, looked up, the tested form may be a part): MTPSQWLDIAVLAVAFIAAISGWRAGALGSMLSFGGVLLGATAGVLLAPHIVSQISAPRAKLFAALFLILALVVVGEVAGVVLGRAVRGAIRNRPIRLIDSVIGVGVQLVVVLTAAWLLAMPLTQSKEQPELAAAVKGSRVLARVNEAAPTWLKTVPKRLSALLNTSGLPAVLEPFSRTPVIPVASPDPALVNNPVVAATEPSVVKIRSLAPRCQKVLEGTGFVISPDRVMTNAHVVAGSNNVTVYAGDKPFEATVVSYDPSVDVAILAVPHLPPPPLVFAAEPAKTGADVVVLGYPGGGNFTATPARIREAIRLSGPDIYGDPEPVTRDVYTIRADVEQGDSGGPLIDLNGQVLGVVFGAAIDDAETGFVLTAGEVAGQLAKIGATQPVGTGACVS
Mtb bLac sens: beta-lactam sensitization of Mtb H37Rv; M. tuberculosis H37Rv growth with meropenem, percent inhibition; inhibition, % at 25 µM; actives 0.27% (n = 330,000); AID 434955;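 further: growth measured after seven days incubation then overnight dye step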
RecA splice inh: inhibitors of M. tuberculosis RecA intein splicing. P9WHJ3. cell-free RecA intein splicing, fluorescence. inhibition, % (concentration not given with the values). actives 0.75% (n = 290,000). AID 2221; in the data active means inhibition above about 30%; inconclusive means no clear call, values can overlap the other calls
UGM FP inh: inhibitors of M. tuberculosis UDP-galactopyranose mutase; P9WIQ1; purified UGM, fluorescence polarization probe displacement; inhibition, % at 10 µM; actives 0.06% (n = 320,000); in the data active means inhibition above about 10%, passing the limit was not always enough; inconclusive means no clear call, values can overlap the other calls
CCHF vOTU inh: CCHFV vOTU protease inhibition | Pep-AMC fluorescence | inhibition, % at 11.5 µM | actives 0.55% (n = 370,000) | AID 651958; in the data active means inhibition above about 30%
GFP chromophore: counter-screen GFP chromophore formation inhibition; actives 83% (n = 2,100); EC50, µM; cell-free GFP chromophore formation, fluorescence; shares compounds with RecA splice inh
Hits are given with their value; 0 = inactive; ? = inconclusive; - = no result shown. Unless noted, how the calls were made is not given here.

SMILES | Rv3671c inh | Mtb bLac sens | RecA splice inh | UGM FP inh | CCHF vOTU inh | GFP chromophore
CN1/C(=C/C(=O)c2nc(S(C)(=O)=O)ncc2Cl)C(C)(C)c2ccccc21 | 0 | 0 | 77 | 0 | - | 6.3
CCN(CC)S(=O)(=O)c1cccc(C(=O)Nc2nncs2)c1 | 0 | 0 | 0 | 0 | 0 | -
CC1=NN(c2ccc(S(=O)(=O)O)cc2C)C(=O)C1 | 0 | 0 | 91.3 | 0 | 0 | 18.4
C=CC[C@H]1c2ccccc2[C@H]2N3N=Cc4ccccc4[C@H]3[C@H](CCCC)C(=O)N2N1C(=O)c1ccccc1 | - | - | - | - | 0 | -
CCOC(=O)C1=C(c2ccccc2)OC(N)=C(C#N)C1c1cccnc1 (stereo unspecified) | 0 | 0 | 0 | 0 | 0 | -
COc1ccc(N2C(=O)C(Cl)=C(Oc3cccc(OC)c3)C2=O)cc1 | 0 | 0 | 39 | 0 | - | 20
O=C1C=C(Nc2ccc(F)cc2)c2ccccc2C1=O | 0 | 0 | - | 0 | 0 | -
COc1ccc(C2=NN(C(=O)/C=C/c3ccccc3)C(c3ccccc3)C2)c(OC(C)=O)c1 (stereo unspecified) | 0 | 0 | 35.7 | 0 | 0 | 0
CCCc1[nH]nc2c1C(c1ccc(OC)c(CSC3=NCCS3)c1)C(C#N)=C(N)O2 (stereo unspecified) | 0 | 0 | 74 | 0 | 0 | 15
C#CCN1CC(N(C)CCOC(=O)CC2C=CCC2)CS1(=O)=O (stereo unspecified) | - | - | - | - | 0 | -
COC(=O)C1=NN(C(C)=O)C2(CC(=O)N(c3cc(C)cc(C)c3)C2=O)C1 (stereo unspecified) | 0 | 0 | 30.2 | 0 | 0 | 0
O=C(NC1CCCC1)C(c1ccc(F)cc1)N(Cc1ccc(F)cc1)C(=O)CCl (stereo unspecified) | 0 | 0 | 56 | 0 | 0 | 1.8
CC1(Cc2ccccc2OC(F)(F)F)C(=O)Nc2cc(-c3ccccc3Cl)ccc21 (stereo unspecified) | - | - | - | - | 0 | -
C#CCCCN([C@H](C(=O)OC)C(C)C)S(=O)(=O)c1ccc(F)cc1Br | - | - | - | - | 0 | -
O=C(O)CCCN1C(=O)/C(=C\C(Cl)=C\c2ccccc2)SC1=S | - | 0 | 46.4 | 0 | 0 | 0
CCCCCC(=O)NC1CCCCN(Cc2cccc(Cl)c2)C1=O (stereo unspecified) | - | - | - | - | 0 | -
CC(C)(C)OC(=O)N(CCc1ccccc1)Cc1cccc(OCc2cccc(NC(=O)C3CCC3)c2)c1 | - | - | - | - | 0 | -
Cc1[nH]nc2c1C1(CCOCC1)C(C#N)=C(N)O2 | 0 | 0 | 78.5 | 0 | - | 12.5
COc1ccc([C@H]2OC(=O)C[C@H]2C(=O)N2CCN(c3ccccc3Cl)CC2)cc1OC | - | - | - | - | 0 | -
Cc1[nH][nH]c(=O)c1C(c1ccc(F)cc1)c1c(C)[nH][nH]c1=O | 0 | 0 | 97.8 | 0 | 0 | 0.616
O=C(NCc1ccco1)/C(=C/c1cccc(C(F)(F)F)c1)c1nc2ccccc2[nH]1 | 0 | 0 | 37.6 | 0 | 0 | 0
Nc1nc(-c2ccc(Br)cc2)c(S(=O)(=O)c2ccccc2)s1 | 0 | 0 | 80.6 | 0 | 0 | 0
CCc1ccc2c(CN3CCN(S(=O)(=O)c4ccccc4F)CC3)cc(=O)oc2c1 | 0 | 0 | - | 0 | 0 | -
COc1cc(NC2CCCCC2O)c2nc(-c3ccc(Cl)cc3)ccc2c1 (stereo unspecified) | 0 | 0 | 51.2 | 0 | 0 | 0.179
N#Cc1cc([N+](=O)[O-])c(-n2nnc3ccccc32)c([N+](=O)[O-])c1 | 0 | 0 | 94.1 | 0 | - | 0
SMILES | Rv3671c inh | Mtb bLac sens | RecA splice inh | UGM FP inh | CCHF vOTU inh | GFP chromophore
C#CCOc1ccc(OC)cc1C(c1c(C)[nH][nH]c1=O)c1c(C)[nH][nH]c1=O | - | 0 | 94.9 | 0 | - | 0.413
C=CCN1[C@H](Cc2ccccc2)COc2cc(N3CCSCC3)ccc2S1(=O)=O | - | - | - | - | 0 | -
CCc1ccc([C@@H]2CC=C(C(=O)O)[C@H](c3ccc(Cl)cc3)N2S(=O)(=O)c2ccc(C)cc2)cc1 | 0 | 0 | - | 0 | 0 | -
COc1ccc(CN2CCC(CO)(CCOc3ccccc3)CC2)c(OC)c1C | 0 | 0 | 0 | 0 | 0 | -
CCCc1[nH]nc2c1C(c1cccc(OC(=O)c3ccco3)c1)C(C#N)=C(N)O2 (stereo unspecified) | 0 | 0 | 59 | 0 | 0 | 18
CCc1nnc(NS(=O)(=O)c2ccc(NC(=S)NC(=O)/C=C/c3ccc(C(C)C)cc3)cc2)s1 | 0 | 0 | 36.0 | 0 | - | 13.2
COc1cc(/C=C2/C(=O)N(c3ccccc3)N=C2C)ccc1OS(=O)(=O)c1ccccc1 | 0 | 0 | 70 | 0 | - | 1.9
